# About 79,000 compounds went through this panel and 15% of them were active in at least one assay; those are over-represented in the sample as a whole. A number with no mark means an inactive call. Calls of active or inactive are those of the source. No stated cut-off is given here; in the data, active means growth inhibition above about 70%; inactive means the rest.
# Assays:
# [1] = NCI Yeast Anticancer Drug Screen. Data for the rad52 strain (AID 147);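 further: 0% = growth of vehicle-treated control cultures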; settings: S. cerevisiae rad52 mutant growth inhibition, active compounds read high
# How it was run: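 Genetically altered yeast (DNA damage repair defect) treated with compound; inhibition calculated relative to vehicle.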
# [2] = NCI Yeast Anticancer Drug Screen. Data for the wt1 strain (AID 149);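 further: 0% = growth of vehicle-treated wt1 cultures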; settings: S. cerevisiae wt1 strain (SPY 50644) growth inhibition, active compounds read high
# How it was run: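 wt1 strain grown with compound or vehicle; inhibition taken from the growth difference.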
# [3] = NCI Yeast Anticancer Drug Screen. Data for the rad50EPP+ strain (AID 151);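 further: 0% = growth of vehicle-treated control cultures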; settings: S. cerevisiae rad50 mutant strain, active compounds read high
# How it was run: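 Strain rad50EPP+; compound exposure; % growth inhibition vs vehicle.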
# [4] = NCI Yeast Anticancer Drug Screen. Data for the rad50 strain (AID 155);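 further: 0% = growth of vehicle-only cultures of the same strain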; settings: S. cerevisiae rad50 strain growth inhibition, active compounds read high
# How it was run: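 DNA repair mutant yeast, compound exposure, growth read-out; inhibition is taken relative to vehicle.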
# [5] = NCI Yeast Anticancer Drug Screen. Data for the mec2-1 strain (AID 157); settings: S. cerevisiae mec2-1 strain, active compounds read high
# How it was run: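 Cells of the genetically defined mec2-1 yeast strain are incubated with test compound. Inhibition of growth is calculated against vehicle-treated controls.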
# [6] = NCI Yeast Anticancer Drug Screen. Data for the rad14 strain (AID 159);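 further: 0% = growth of vehicle-treated control cultures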; settings: S. cerevisiae rad14 strain growth inhibition, active compounds read high
# How it was run: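 DNA repair-defective yeast, compound-exposed; % growth inhibition derived by comparison with vehicle-treated controls.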
# [7] = NCI Yeast Anticancer Drug Screen. Data for the sgs1 mgt1 strain (AID 161);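 further: 0% = growth of cultures given vehicle only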; settings: S. cerevisiae sgs1 mgt1 strain, active compounds read high
# How it was run: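 Test agents were incubated with a DNA-repair-mutant yeast strain. Growth was then read and compared against vehicle-treated controls.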
# [8] = NCI Yeast Anticancer Drug Screen. Data for the CLN2oe strain (AID 163);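 further: 0% = growth of vehicle-only control cultures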; settings: S. cerevisiae CLN2oe strain, active compounds read high
# How it was run: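 Strain altered in cell-cycle control, incubated with compound; growth compared to solvent-treated controls.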
# [9] = NCI Yeast Anticancer Drug Screen. Data for the cln2 rad14 strain (AID 165);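 further: 0% = growth equal to vehicle treated cultures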; settings: S. cerevisiae cln2 rad14 strain, active compounds read high
# How it was run: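 The screen exposed genetically defined yeast (cln2 rad14) to test compounds and scored growth inhibition relative to vehicle-treated controls.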
# [10] = NCI Yeast Anticancer Drug Screen. Data for the bub3 strain (AID 167); settings: S. cerevisiae bub3 mutant strain, active compounds read high
# How it was run: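 In this screen, a yeast mutant lacking normal mitotic checkpoint function is challenged with compound. Relative growth versus vehicle gives the inhibition value.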
# [11] = NCI Yeast Anticancer Drug Screen. Data for the wt2 strain (AID 169);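 further: 0% = growth of vehicle-treated yeast cultures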; settings: S. cerevisiae wt2 strain growth inhibition, active compounds read high
# How it was run: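 Steps: yeast strain treated with compound; growth recorded; inhibition calculated relative to cultures given vehicle alone.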
# [12] = NCI Yeast Anticancer Drug Screen. Data for the mlh1 strain (AID 171);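 further: 0% = growth of vehicle-treated control cultures of the same strain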; settings: S. cerevisiae mlh1 strain growth inhibition, active compounds read high
# How it was run: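 Yeast screen: mutant strain plus compound, growth scored against vehicle control wells.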
# [13] = NCI Yeast Anticancer Drug Screen. Data for the sgs1 strain (AID 173);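 further: 0% = growth of vehicle-only control cultures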; settings: S. cerevisiae sgs1 mutant, active compounds read high
# How it was run: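 Inhibition of yeast growth served as the measure. The mutant strain was treated with each compound, and growth was normalised to cultures receiving vehicle alone.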
# [14] = NCI Yeast Anticancer Drug Screen. Data for the mlh1 rad18 strain (AID 175); settings: S. cerevisiae mlh1 rad18 strain growth inhibition, active compounds read high
# How it was run: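 Compound-treated yeast growth, normalised to vehicle controls. Strain bears defined DNA repair mutations.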
# [15] = NCI Yeast Anticancer Drug Screen. Data for the rad18 strain (AID 177); settings: S. cerevisiae rad18 mutant growth inhibition, active compounds read high
# How it was run: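 Inhibition values reflect reduced yeast growth compared with vehicle-treated controls, using a strain engineered with a DNA damage repair defect.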
# [16] = at 5.0 µM (retest, dose inferred, filed as 0.5)
# [17] = at 50.0 µM (retest, dose inferred, filed as 5.0)
compound,measurement,setting,value
On1cnc(=S)c2[nH]cnc21,growth inhibition,[1]; at 1.2 µM,-28%
same,growth inhibition,[1]; at 3.7 µM,-27%
same,growth inhibition,[1]; at 11.0 µM,-29%
same,growth inhibition,[1]; at 33.0 µM,-26%
same,growth inhibition,[1]; at 100.0 µM,-35%
same,growth inhibition,[2]; at 1.2 µM,-31%
same,growth inhibition,[2]; at 3.7 µM,-33%
same,growth inhibition,[2]; at 11.0 µM,-30%
same,growth inhibition,[2]; at 33.0 µM,-39%
same,growth inhibition,[2]; at 100.0 µM,-42%
same,growth inhibition,[3]; at 1.2 µM,-23%
same,growth inhibition,[3]; at 3.7 µM,-39%
same,growth inhibition,[3]; at 11.0 µM,-11%
same,growth inhibition,[3]; at 33.0 µM,-37%
same,growth inhibition,[3]; at 100.0 µM,-41%
same,growth inhibition,[4]; at 1.2 µM,-63%
same,growth inhibition,[4]; at 3.7 µM,-33%
same,growth inhibition,[4]; [16],24%
same,growth inhibition,[4]; at 11.0 µM,-65%
same,growth inhibition,[4]; at 33.0 µM,-62%
same,growth inhibition,[4]; [17],74% (active)
same,growth inhibition,[4]; at 50.0 µM,-7.05%
same,growth inhibition,[4]; at 100.0 µM,-55%
same,growth inhibition,[5]; at 1.2 µM,31%
same,growth inhibition,[5]; at 3.7 µM,9%
same,growth inhibition,[5]; [16],15%
same,growth inhibition,[5]; at 11.0 µM,11%
same,growth inhibition,[5]; at 33.0 µM,-2%
same,growth inhibition,[5]; [17],99% (active)
same,growth inhibition,[5]; at 50.0 µM,1.85%
same,growth inhibition,[5]; at 100.0 µM,-1%
same,growth inhibition,[6]; at 1.2 µM,-32%
same,growth inhibition,[6]; at 3.7 µM,-26%
same,growth inhibition,[6]; at 11.0 µM,-34%
same,growth inhibition,[6]; at 33.0 µM,-28%
same,growth inhibition,[6]; at 100.0 µM,-14%
same,growth inhibition,[7]; [16],36%
same,growth inhibition,[7]; [17],100% (active)
same,growth inhibition,[7]; at 50.0 µM,9.3%
same,growth inhibition,[8]; at 1.2 µM,23%
same,growth inhibition,[8]; at 3.7 µM,9%
same,growth inhibition,[8]; at 11.0 µM,-10%
same,growth inhibition,[8]; at 33.0 µM,19%
same,growth inhibition,[8]; at 100.0 µM,11%
same,growth inhibition,[9]; [16],13%
same,growth inhibition,[9]; [17],97% (active)
same,growth inhibition,[9]; at 50.0 µM,1.85%
same,growth inhibition,[10]; at 1.2 µM,-29%
same,growth inhibition,[10]; at 3.7 µM,-6%
same,growth inhibition,[10]; [16],17%
same,growth inhibition,[10]; at 11.0 µM,-17%
same,growth inhibition,[10]; at 33.0 µM,-3%
same,growth inhibition,[10]; [17],99% (active)
same,growth inhibition,[10]; at 50.0 µM,-6.65%
same,growth inhibition,[10]; at 100.0 µM,-8%
same,growth inhibition,[11]; at 1.2 µM,2%
same,growth inhibition,[11]; at 3.7 µM,-6%
same,growth inhibition,[11]; at 11.0 µM,-11%
same,growth inhibition,[11]; at 33.0 µM,-4%
same,growth inhibition,[11]; at 100.0 µM,-19%
same,growth inhibition,[12]; at 1.2 µM,-6%
same,growth inhibition,[12]; at 3.7 µM,-14%
same,growth inhibition,[12]; at 11.0 µM,-28%
same,growth inhibition,[12]; at 33.0 µM,-29%
same,growth inhibition,[12]; at 100.0 µM,-37%
same,growth inhibition,[13]; at 1.2 µM,-22%
same,growth inhibition,[13]; at 3.7 µM,-26%
same,growth inhibition,[13]; at 11.0 µM,-16%
same,growth inhibition,[13]; at 33.0 µM,-44%
same,growth inhibition,[13]; at 100.0 µM,-32%
same,growth inhibition,[14]; [16],60%
same,growth inhibition,[14]; [17],98% (active)
same,growth inhibition,[14]; at 50.0 µM,7.7%
same,growth inhibition,[15]; at 1.2 µM,-40%
same,growth inhibition,[15]; at 3.7 µM,-33%
same,growth inhibition,[15]; at 11.0 µM,-55%
same,growth inhibition,[15]; at 33.0 µM,-61%
same,growth inhibition,[15]; at 100.0 µM,-67%
CCCCCCSc1nc(COC(=O)NC)c(COC(=O)NC)n1C,growth inhibition,[1]; at 1.2 µM,-1%
same,growth inhibition,[1]; at 3.7 µM,0%
same,growth inhibition,[1]; at 11.0 µM,-2%
same,growth inhibition,[1]; at 33.0 µM,25%
same,growth inhibition,[1]; at 100.0 µM,98% (active)
same,growth inhibition,[2]; at 1.2 µM,-1%
same,growth inhibition,[2]; at 3.7 µM,-2%
same,growth inhibition,[2]; at 11.0 µM,-2%
same,growth inhibition,[2]; at 33.0 µM,6%
same,growth inhibition,[2]; at 100.0 µM,98% (active)
same,growth inhibition,[3]; at 1.2 µM,-3%
same,growth inhibition,[3]; at 3.7 µM,-6%
same,growth inhibition,[3]; at 11.0 µM,-6%
same,growth inhibition,[3]; at 33.0 µM,5%
same,growth inhibition,[3]; at 100.0 µM,87% (active)
same,growth inhibition,[4]; at 1.2 µM,0%
same,growth inhibition,[4]; at 3.7 µM,-48%
same,growth inhibition,[4]; [16],0%
same,growth inhibition,[4]; at 11.0 µM,20%
same,growth inhibition,[4]; at 33.0 µM,54%
same,growth inhibition,[4]; [17],91% (active)
same,growth inhibition,[4]; at 50.0 µM,49.6%
same,growth inhibition,[4]; at 100.0 µM,99% (active)
same,growth inhibition,[5]; at 1.2 µM,-1%
same,growth inhibition,[5]; at 3.7 µM,2%
same,growth inhibition,[5]; [16],0%
same,growth inhibition,[5]; at 11.0 µM,0%
same,growth inhibition,[5]; at 33.0 µM,9%
same,growth inhibition,[5]; [17],27%
same,growth inhibition,[5]; at 50.0 µM,98.3% (active)
